We go through 19 compounds from PubChem BioAssay (EPA / NIEHS).

What is called AC50 is the concentration at which the activity in the assay is half-maximal.

Structures are written as SMILES. Results filed as inconclusive are left out. Some compounds were tested as several samples or in several runs, with calls that do not always agree. Calls of active or inactive are those of the source. The calls were made as follows, unless noted: active = hit-call score of the fitted dose curve at least 0.9, where 1 is the maximum; inactive = score below 0.9.

The nature of assay [1]: CCTE_Shafer_MEA_acute_LDH: CCTE's Lactate Dehydrogenase Assay for Cytotoxicity in the Neural Acute Assay, Shafer Lab (AID 2284086; active = hit-call score of the fitted dose curve at least 0.9, where 1 is the maximum;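 also: active means LDH release rises above DMSO vehicle level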). A digest of the protocol:
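LDH released during 40 min compound exposure of primary rat cortical cultures, quantified by absorbance at 490 nm in collected medium. Fitting direction positive versus DMSO vehicle.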

Assay [2] can be described thus: CCTE_Shafer_MEA_dev_mutual_information_norm: CCTE's Neural Network Formation Assay for Mutual Information Normalization, Shafer Lab (AID 2284091).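 As to AC50: mutual information between electrodes summarised as area under curve across four recording days; potency is for a decrease in mutual information relative to DMSO.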 A digest of the protocol:
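Neurons from rat cortex were seeded at 1.5 x 10^5 cells/well onto PEI-coated MEAs in a laminin drop, then exposed to compound from day 0 for twelve days. Network recordings on four days gave mutual information, summarised by AUC relative to DMSO.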

Assay [3] can be described thus: CCTE_Shafer_MEA_dev_correlation_coefficient_mean: CCTE's Neural Network Formation Assay for Mean Correlation Coefficient, Shafer Lab (AID 2284093).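 As to AC50: well mean pairwise spike train correlation integrated as AUC over recording days 5 to 12; potency fitted for loss of correlation relative to DMSO vehicle wells.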 A digest of the protocol: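 Spontaneous activity recorded on days 5, 7, 9 and 12 post-plating; pairwise spike correlations are averaged across active electrodes and collapsed to an area-under-curve. Rat cortical cultures are dosed from plating through 12 days, with compound renewed at media changes.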

Assay [4] in a line: UKN2_HCS_IMR90_neural_migration: University of Konstanz (UKN) Leist Lab Neural Crest Cell Migration Assay in human induced IMR90 Pluripotent Stem Cells (UKN2) (AID 2284204). As to conditions: actives raise or lower the signal. A digest of the protocol: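 Stopper-exclusion migration (cMINC), human iPSC-derived neural crest cells; N2-S + EGF/FGF; compound added 24 h post-stopper removal, 24 h exposure. Readout: calcein-AM/Hoechst 30 min, HCS fluorescence imaging; bidirectional fitting, DMSO baseline.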

The nature of assay [5]: IUF_NPC1b_proliferation_BrdU_72hr: Leibniz Research Institute for Environmental Medicine (IUF) 72-hour Neural Progenitor Cell Bromodeoxyuridine (BrdU) Proliferation Assay (NPC1b) (AID 2284207). A digest of the protocol:
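Luminescent BrdU ELISA measured DNA synthesis during the last 16 h of a 72 h exposure of primary human neural progenitor spheres grown with EGF and FGF. Signal was fitted relative to DMSO controls.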

Assay [6] can be described thus: IUF_NPC1a_proliferation_area_72hr: Leibniz Research Institute for Environmental Medicine (IUF) 72-hour Neural Progenitor Cell Proliferation Area Assay (NPC1a) (AID 2284208). A digest of the protocol: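 Proliferation is scored as sphere area gain in primary human fetal neural progenitors treated for 72 h in EGF/FGF-containing medium. Viability, LDH and BrdU readouts come from the same wells.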

Assay [7] is described as follows: IUF_NPC1_viability_72hr: Viability Assessment at 72 hours in the Leibniz Research Institute for Environmental Medicine (IUF) Neural Progenitor Cell Proliferation Assay (NPC1) (AID 2284209). A digest of the protocol:
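Viability was measured by resazurin-to-resorufin fluorescence (alamar blue) after 72 h of continuous exposure without compound renewal. Each well held one hNPC sphere (gestational week 16-19 fetal cortex, 0.25-0.35 mm) cultured in EGF/FGF proliferation medium at 37C and pH 7.2-7.6.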

A short description of assay [8]: CCTE_Mundy_HCI_Cortical_Synap_Neur_Matur_NeuriteSpotCountPerNeuriteLength: CCTE's Synaptogenesis and Neurite Maturation Assay in rat cortical cells for Neurite Spot Count per Neurite Length, Mundy Lab (AID 2284210). A digest of the protocol:
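Read-out: synaptophysin puncta counted along MAP2-stained neurites, normalised to neurite length, by automated high-content imaging. Rat cortical cells; AraC DIV 5; chemical dosing DIV 7; termination DIV 12. DMSO baseline.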

Assay [9] in a line: CCTE_Mundy_HCI_Cortical_Synap_Neur_Matur_BPCount: CCTE's Synaptogenesis and Neurite Maturation Assay in rat cortical cells for Branch Point Count, Mundy Lab (AID 2284211). A digest of the protocol: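 HCI read-out of branch points from MAP2/synaptophysin/Hoechst immunofluorescence; rat cortical cultures, AraC DIV 5, dosing DIV 7, fixed DIV 12; fit in positive direction vs DMSO baseline.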

The nature of assay [10]: CCTE_Mundy_HCI_Cortical_NOG_NeuriteCount: CCTE's Neurite Outgrowth Assay in rat cortical cells for Neurite Count, Mundy Lab (AID 2284212).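 Also: cells fixed about two days after chemical exposure began.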 A digest of the protocol: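 Rat cortical primary cells; compound added 2 h post-plating, 1/10 dilution of working solution. Anti-betaIII-tubulin/AF488 ICC; ArrayScan neurite count vs DMSO.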
Assay [11] can be described thus: CCTE_Mundy_HCI_Cortical_NOG_NeuriteLength: CCTE's Neurite Outgrowth Assay in rat cortical cells for Neurite Length, Mundy Lab (AID 2284213).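 As to AC50: neurites imaged about 48 to 50 h after chemical exposure began.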 A digest of the protocol:
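First, rat primary cortical cells were plated and, 2 h later, given test chemical as a 1/10 dilution. Finally, βIII-tubulin immunostaining enabled automated imaging of neurite length.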

Assay [12] in a line: CCTE_Mundy_HCI_Cortical_Synap_Neur_Matur_NeuriteLength: CCTE's Synaptogenesis and Neurite Maturation Assay in rat cortical cells for Neurite Length, Mundy Lab (AID 2284214). A digest of the protocol:
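Neurite length quantified by automated high-content imaging of MAP2, synaptophysin and Hoechst staining. Rat cortical cells received chemical from DIV 7 to DIV 12 […], glial growth arrested by AraC at DIV 5; DMSO baseline.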

Assay [13] in a line: CCTE_Mundy_HCI_Cortical_Synap_Neur_Matur_NeuriteSpotCountPerNeuron: CCTE's Synaptogenesis and Neurite Maturation Assay in rat cortical cells for Neurite Spot Count per Neuron Count, Mundy Lab (AID 2284215). A digest of the protocol: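 Synapse density is scored as synaptophysin spots along neurites per neuron in fixed rat cortical neurons, measured at DIV 12 after chemical dosing at DIV 7. DMSO is the negative control and activity baseline.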

Assay [14] is described as follows: CCTE_Mundy_HCI_Cortical_Synap_Neur_Matur_SynapseCount: CCTE's Synaptogenesis and Neurite Maturation Assay in rat cortical cells for Synapse Count, Mundy Lab (AID 2284218). A digest of the protocol:
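High-content imaging of synaptophysin puncta per MAP2-positive neuron (Hoechst nuclei) in rat cortical cells exposed DIV 7–12 after glial arrest with AraC at DIV 5; decrease relative to DMSO scored.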

The nature of assay [15]: CCTE_Mundy_HCI_Cortical_Synap_Neur_Matur_NeuriteCount: CCTE's Synaptogenesis and Neurite Maturation Assay in rat cortical cells for Neurite Count, Mundy Lab (AID 2284222). A digest of the protocol:
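Rat primary cortical cells; AraC added at DIV 5, chemicals dosed with media change at DIV 7 through DIV 12. MAP2/synaptophysin/Hoechst immunostaining, high-content imaging of neurite number; fitted relative to DMSO.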

Assay [16] is described as follows: TAMU_PeakParms_SingleDonor1434_Chronotropy: Texas A&M University (TAMU) 1.5-hr Human Induced Pluripotent Stem Cell (iPSC)-derived Cardiomyocytes Calcium (Ca+2) Flux Assay for Cardiotoxicity: Chronotropy (changes in peak frequency) (AID 2284217). As to conditions: actives raise or lower the signal. A digest of the protocol: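 iPSC-derived cardiomyocytes (single donor 1434) dosed at 0.2, 1, 10 and 100 uM in 0.5% DMSO for 1.5 h at 37C; Ca2+ dye fluorescence gave average beat frequency. Zero-beat points removed; bidirectional fit versus DMSO, POD as EC05.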

A short description of assay [17]: CCTE_Mundy_HCI_hN2_NOG_NeuriteCount: CCTE's Neurite Outgrowth Assay in human hN2 cells for Neurite Count, Mundy Lab (AID 2284219; active = hit-call score of the fitted dose curve at least 0.9, where 1 is the maximum). A digest of the protocol:
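In this morphology assay, hNP1-derived neurons received test chemical 2 h post-plating and were fixed two days later in warm paraformaldehyde/sucrose containing Hoechst 33342. Neurites, labelled by rabbit anti-βIII-tubulin (1:800) and Alexa Fluor-488 (1:500), were counted automatically.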

Assay [18] can be described thus: CCTE_Mundy_HCI_hN2_NOG_NeuriteLength: CCTE's Neurite Outgrowth Assay in human hN2 cells for Neurite Length, Mundy Lab (AID 2284220; active = hit-call score of the fitted dose curve at least 0.9, where 1 is the maximum). A digest of the protocol:
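Read-out is neurite length from high-content imaging of βIII-tubulin/Alexa Fluor-488-labelled neurons, referenced to DMSO controls.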

`CCCCc1oc2ccccc2c1C(=O)c1cc(I)c(OCCN(CC)CC)c(I)c1`: the result in assay [1] was inactive.

Turning to `O=C(F)C(F)(F)C(F)(F)C(F)(F)C(=O)F`, the outcome in assay [2] and in assay [3] was inactive.

On to `N=C(N)c1ccc(OCCCCCOc2ccc(C(=N)N)cc2)cc1`, for which, in assay [1], the compound was called inactive.

In the case of `O=C(C=C(O)C(F)(F)F)C(F)(F)F`, the outcome in [2] and in assay [3] was inactive.

In the case of `Oc1ccc(Cc2ccccc2O)cc1`, the compound was called inactive in assay [1].

Regarding `CC(C)c1c(C(=O)Nc2ccccc2)c(-c2ccccc2)c(-c2ccc(F)cc2)n1CC[C@@H](O)C[C@@H](O)CC(=O)O`, the AC50 in [2] was 0.00793 µM (active); in assay [3] it was 0.00805 µM (active); in assay [5] it was 1.7 µM (active); in assay [8], 6.94 µM (active); in assay [9] it was 779 nM (active); in assay [10] it was 158 nM (active). Also, the AC50 in [11] is 145 nM (active); in assay [12], 2.82 µM (active); in [13], 3.05 µM (active); in assay [14], 3.58 µM (active); in assay [15], 3.35 µM (active). Moreover, the result in assay [4], in [6] and in [7] was inactive.

As to `COC(=O)C(F)(F)C(F)(F)C(F)(F)F`, the call in assay [2] and in assay [3] was inactive.

Regarding `CC(=O)Nc1ccc(O)cc1`, the call in assay [1], in assay [2], in assay [3], in assay [5], in [6] and in assay [7] was inactive. The compound was classed as inactive in assay [8], in assay [11], in assay [12], in [13], in assay [16] and in [14]. Also, the compound was classed as inactive in assay [17] and in assay [18].

For the compound `FCOC(C(F)(F)F)C(F)(F)F`, the result in assay [2] and in assay [3] was inactive.

In the case of `CCCCCCCCCCCC`, the call in [1] was inactive.

Regarding `CN(C)CCOC(c1ccccc1)c1ccccc1`, the outcome in assay [1] and in assay [2] was inactive. Further, the AC50 in [3] is 15.5 µM (active).

Regarding `O=C(O)C(F)(F)OC(F)(F)C(F)(F)OC(F)(F)C(F)(F)OC(F)(F)C(F)(F)C(F)(F)C(F)(F)F`, the compound was called inactive in assay [2] and in [3].

`O=P(O)(O)CCC(F)(F)C(F)(F)C(F)(F)C(F)(F)C(F)(F)C(F)(F)F`: the result in assay [2] and in assay [3] was inactive.

For `O=C(CC(=O)C(F)(F)C(F)(F)C(F)(F)F)c1cccs1`, the outcome in assay [2] was inactive. Also, the concentration at half-maximal activity (AC50) in assay [3] was 7.75 µM (active).

As for `O=P(O)(O)CCC(F)(F)C(F)(F)C(F)(F)C(F)(F)C(F)(F)C(F)(F)C(F)(F)C(F)(F)F`, the AC50 is 4.31 µM (active) in assay [2] and 6.27 µM (active) in [3].

As for `CN(CCO)S(=O)(=O)C(F)(F)C(F)(F)C(F)(F)C(F)(F)C(F)(F)C(F)(F)C(F)(F)C(F)(F)F`, the result in [2] and in assay [3] was inactive.

On to `O=CC(F)(F)C(F)(F)C(F)(F)C(F)F`, for which the outcome in assay [2] and in assay [3] was inactive.

Regarding `O=C(F)C(F)(F)C(F)(F)C(F)(F)C(F)F`, the result in [2] and in [3] was inactive.

For `OCC(F)(F)C(F)(F)C(F)(F)C(F)(F)C(F)(F)C(F)(F)C(F)(F)C(F)(F)C(F)(F)C(F)(F)C(F)(F)F`, the figures for the AC50 in assay [2] and in assay [3] were 4.61 µM (active) and 8.06 µM (active), respectively. Moreover, the compound was classed as inactive in [2] and in assay [3].
